# Screening results: PubChem, Center for Chemical Genomics, University of Michigan
# Dicer processing: blocks human Dicer maturation of pre-miR-21; z-score at 25 µM; 6% of 47,000 active; cat-ELCCA pre-miR-21 Dicer processing, chemiluminescence; hits give high values; in the data active = z-score above about 3, passing the limit was not always enough;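 note: plate controls were vehicle for no effect and no enzyme for full effect; higher signal means more uncleaved substrate so more Dicer inhibition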
# * hit, by the source's call. The full list was thinned out, with hits kept by preference.
SMILES,Dicer processing
Cn1c(Sc2ccc(C(F)(F)F)cc2[N+](=O)[O-])nnc1-c1csc2ccc(Cl)cc12,-0.73
COC(=O)c1scc(S(=O)(=O)Cc2ccco2)c1NN=C(C#N)C#N,4.8*
Cc1ccc(N2N=C(N)CC2=O)cc1,2.4
O=C(CSC1=NCCCC1)c1cccc([N+](=O)[O-])c1,-1.2
Cc1cc(Br)ccc1S(=O)(=O)Nc1ccnn1C,0.06
N#C/C(=C\c1cc(Br)cs1)C(=O)Nc1ccc(F)cc1,-1.7
NS(=O)(=O)c1ccc(NC(=O)C2CCCCC2)cc1,1.4
CCCOC(=O)C(CC)Oc1ccc2c(=O)c(Oc3ccccc3Br)coc2c1 (configuration not stated),-0.04
CCCSc1ccc([N+](=O)[O-])c(NC(=O)c2nn(-c3ccccc3)nc2C)c1,-0.71
O=C(Cn1c(=O)oc2ccccc21)Nc1nnc(SCC(=O)c2ccccc2)s1,2
CN(C)CCCN1C(=O)C(O)=C(C(=O)c2cccs2)C1c1ccncc1 (configuration not stated),1.2
CCOC(=O)C(O)(NC(=O)c1cccc(C)c1)C(F)(F)F (configuration not stated),-0.48
COc1ccc(Nc2sc(C(C)=O)cc2[N+](=O)[O-])cc1,1.4
COc1ccccc1-c1nc(SCC(=O)c2ccccc2)n[nH]1,0.59
COc1ccc(C2SCCN2S(=O)(=O)c2cccc(C)c2)cc1OC (configuration not stated),0.87
COc1ccc(-c2coc3cc4oc(=O)c5cc(OC)ccc5c4cc23)cc1,3.8*
Cc1nonc1NC(=O)OC1CCCCC1,3.4*
N#Cc1c2c(c(N3CCCCC3)n3c1nc1ccccc13)CCC2,-1.2
Cc1ccc(N2CC(O)=C(c3nc4ccccc4s3)C2=N)cc1,0.48
O=C(Oc1cccc2cccnc12)c1ccc(Br)cc1,4.6*
COc1ccc(CN2CCC(N3CCCCC3)CC2)cc1Br,3.7*
Cn1c(=O)[nH]c(=O)c2c1nc(NCCCO)n2CCCc1ccccc1,3.4*
Cc1ccc2ccc(C(Nc3ccccn3)c3ccccc3C)c(O)c2n1 (configuration not stated),0.11
CCCC1=C(C(=O)OCC)C(c2cccc(F)c2)n2c(nc3ccccc32)N1 (configuration not stated),0.56
O=[N+]([O-])c1ccc(S(=O)(=O)c2ccccc2)nc1S(=O)(=O)c1ccccc1,-2.4
SMILES,Dicer processing
Cc1ccc(-c2n[nH]c(=O)c3ccccc23)cc1S(=O)(=O)NC(C)C,3.6*
Nc1ccc2nc(-c3ccccc3)[nH]c2c1,-3.4
Cc1nn(C)cc1/C=N/Nc1ncnc2c1cnn2C,0.27
COc1cccc(C=NCCCC2C=NNC2=O)c1O (configuration not stated),5.2*
O=C1CC(N2CCN(c3ccccc3)CC2)C=C1Nc1ccc(Cl)cc1 (configuration not stated),1.9
C=CCSc1nnc(-c2cc(OCC(F)(F)F)nc(OCC(F)(F)F)c2)n1Cc1ccco1,-0.76
CCOC(=O)c1c(NC(=O)CN(CC)CC)sc2c1CCCC2=O,1.5
CN(C)C(=O)N1CCN(S(=O)(=O)c2ccc(Cl)cc2)CC1,0.7
CN1CCN(c2cc(-c3ccccc3)nc3ccccc23)CC1,0.36
Cc1ccc(Nc2nc(-c3ccc(O)cc3)cs2)nc1,4.4*
CCCCC1(CO)C(=O)N(c2ccccc2)N(c2ccccc2)C1=O,6.1*
NC(N)=N/N=C/c1ccc(Cl)c(Cl)c1,0.83
CSc1nn2c(=O)c(Cc3ccccc3)nnc2s1,3.2*
Brc1ccc(OCc2nn3c(Cc4ccccc4)nnc3s2)cc1,1.2
Cn1c(NCc2ccccn2)nc2c1c(=O)n(Cc1ccccc1F)c(=O)n2C,-0.88
COc1cccc(C2Nc3c(C)cc(C)cc3-c3cc(C)nn32)c1OC (configuration not stated),4.9*
CC(C)S(=O)(=O)c1csc(NC(=O)Nc2ccccc2Cl)c1,1.7
C/C(=N\Nc1ccc(S(=O)(=O)NCc2ccco2)cc1[N+](=O)[O-])c1ccc(F)cc1,-0.3
CC(C)COC(=O)Cn1nnc2sc3c(c2c1=O)CCC(C)C3 (configuration not stated),3
CC(C)(C)NCC(O)Cn1c2ccccc2c2ccccc21 (configuration not stated),0.67
Cc1cccnc1N1C(=O)C2C3c4ccccc4C(c4ccccc43)C2C1=O (configuration not stated),0.69
Cn1ccnc1SCC(=O)N1CCCC1,4.5*
Cc1ccc2c(c1)C(=O)C(=O)N2CCOc1ccc(Br)cc1,0.93
S=C(NCC1CC1)Nc1ccc2[nH]ccc2c1,4.8*
O=C(O)/C=C/C(=O)NC1CCN(c2nccc(C(F)(F)F)n2)CC1,-1.1
SMILES,Dicer processing
COc1ccc(-c2noc(-c3ccc(OC)cc3)n2)cc1,1.3
CCOC(=O)c1c(NC(=O)Nc2sc(C)c(-c3ccccc3)c2C(=O)OCC)sc(C)c1-c1ccccc1,-1.7
COCCNS(=O)(=O)c1ccc(C)c(-c2nnc3c4ccccc4c(C)nn23)c1,1.4
O=c1[nH][nH]c(=S)n1-c1cccc(Cl)c1,0.06
COc1ccc(-c2c(-c3ccc(OC)c(OC)c3)c(C)n(C)c2C)cc1OC,-0.69
O=C1C2C3C=CC(C3)C2C(=O)N1c1ccc(Cc2ccc(N3C(=O)C4C5C=CC(C5)C4C3=O)cc2)cc1 (configuration not stated),0.54
O=C(NS(=O)(=O)c1ccccc1Cl)c1ccc(C(F)(F)F)cc1,-0.94
Cc1csc(Cn2nc(CC(=O)NNC(=S)Nc3ccccc3)c3ccccc3c2=O)n1,0.62
C(=N\Nc1cc(-c2ccccc2)nc2ncnn12)/c1ccc2c(c1)OCO2,-0.77
O=C(Nc1cccc(-c2nc3ccccc3o2)c1)c1ccc([N+](=O)[O-])o1,3.5*
N#CCCN1C(=O)C(=O)c2ccccc21,1.2
CCOC(=O)CN(C=NC#N)c1ccc(OC)cc1,-1.6
Cc1c([N+](=O)[O-])c(/C=C/N(C)C)nn1C,1.3
Cc1nnc(NC(=O)CN2C(=O)COc3ccc(Cl)cc32)s1,2.1
C=CCN1C(=O)C(O)(CC(=O)c2ccccc2OC)c2ccccc21 (configuration not stated),1.1
CCOC(=O)C1C(c2ccc(OC)c(OC)c2)C(C(=O)OCC)C(O)(C(F)(F)F)NC1(O)C(F)(F)F (configuration not stated),1.7
Cc1cc(C)c2c(c1)NC(=O)C2(O)CC(=O)c1cccs1 (configuration not stated),3.4*
C=CCOc1cccc(C(Nc2ccccn2)c2ccc3cccnc3c2O)c1 (configuration not stated),7.3
CCn1ccc(C(=O)Nc2nccs2)n1,0.32
Cc1nc(-c2ccc(C(N)=O)cc2)ncc1-c1nsc(Nc2ccccc2)n1,0.12
COc1cc(C(=O)NC(=S)Nc2ccc(C)c(F)c2)cc(OC)c1OC,0.51
CC1(C)Cc2[nH]c(=O)c(C#N)cc2CO1,1.4
O=C1CC(c2cccs2)Cc2nc(NCCSc3ccc(Cl)cc3)ncc21 (configuration not stated),0.83
CCOC(=O)C1=C(C)NC2=C(C(=O)CC(c3cccs3)C2)C1c1ccc(F)cc1 (configuration not stated),-0.12
